# PKA-R1A act: activates the PKA-R1A holoenzyme complex. AID 504707. PKA-R1A dissociation, Cy5-IP20 fluorescence polarization; scaled: DMSO 0%, 113 µM cGMP 100%. P00514+P68181. hit rate 0.083% among 340,000. activation, % at 11.4 µM;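 active means percent activation above the mean of all tested compounds plus 3 SD, cut at about 19% in these data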;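 further: higher means more PKAc released from R1A so a rise in polarization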
# MsrA inh: bovine MsrA inhibition; inhibition, % at 15.5 µM; purified bovine MsrA, absorbance read-out; hit rate 0.75% among 360,000;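 further: 0% = vehicle wells with enzyme and 100% = reference inhibitor wells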
# Mot1-301 SUMO: SUMOylation pathway inhibition by Mot1-301 growth rescue; S. cerevisiae Mot1-301 growth rescue, ATP luminescence, 38.5C; percent above DMSO median, 100 means doubled; growth rescue, % at 18.8 µM; hit rate 1% among 320,000;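 active means every valid replicate shows activation above 250% relative to neutral control wells; inactive means the rest, any valid replicate at or below 250%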;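 further: OY570 slx delta 5 strain wells were the positive control but not used for scaling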
# PKA-R2B act: activates the human PKA-R2B holoenzyme complex; PKA-R2B holoenzyme dissociation, Cy5-IP20 fluorescence polarization; R2B truncated from residue 108, S112A mutant; 0% DMSO only, 100% 113 µM cGMP; activation, % at 11.4 µM; hit rate 0.079% among 340,000; AID 504700;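 active means activation above a cutoff set at the mean over all compounds plus 3 SD, cut at about 18% in these data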;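 further: higher means more holoenzyme dissociation and a rise in polarization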
# Target sequence (P31323 whole entry, looked up, other chains not shown, the tested form may be a part): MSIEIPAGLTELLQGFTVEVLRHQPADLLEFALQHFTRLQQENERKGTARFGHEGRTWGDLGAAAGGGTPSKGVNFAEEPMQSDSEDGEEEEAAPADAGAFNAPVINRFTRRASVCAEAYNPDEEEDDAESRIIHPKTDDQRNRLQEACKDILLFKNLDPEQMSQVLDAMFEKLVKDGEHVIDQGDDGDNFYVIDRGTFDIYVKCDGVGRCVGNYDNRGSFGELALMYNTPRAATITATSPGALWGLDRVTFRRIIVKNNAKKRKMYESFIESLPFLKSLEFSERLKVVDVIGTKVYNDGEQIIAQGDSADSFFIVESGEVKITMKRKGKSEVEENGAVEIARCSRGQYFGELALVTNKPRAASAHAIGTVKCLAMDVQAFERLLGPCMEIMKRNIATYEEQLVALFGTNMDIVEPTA
# bovine MsrA act: activators of bovine methionine sulfoxide reductase A; activation, % at 10.6 µM; purified bovine MsrA, absorbance read-out; hit rate 0.3% among 360,000; in the data active means activation above about 7.5%;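 further: 0% = vehicle and 100% = reference activator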
# MsrA conf: bovine MsrA inhibition, confirmed; AID 651822; purified bovine MsrA, absorbance read-out; shares compounds with MsrA inh; inhibition, % at 15.5 µM; hit rate 41% among 2,300;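 further: coupled to thioredoxin reductase with NADPH and selenocystamine and DMSO as substrate; 0% = vehicle only and 100% = full effect of reference inhibitor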
# Numbers without * were called inactive; nt = no result shown. Shown are actives, neighbours in structure and some others; about 2% of the full set was active somewhere. Unless noted, no stated cut-off is given here; in the data, active means inhibition above about 4.5%; inactive means the rest.
SMILES,PKA-R1A act,MsrA inh,Mot1-301 SUMO,PKA-R2B act,bovine MsrA act,MsrA conf
O=C(Nc1ccc2nc(-c3cccs3)[nH]c2c1)c1ccco1,-9,4.7*,nt,-8,-5,3
Cc1cc2c(c(=O)o1)[C@@]1(C(=O)N(c3ccccc3)c3ccccc31)C1=C(CCCC1=O)O2,nt,0,nt,nt,nt,nt
Cc1ccnc(NS(=O)(=O)c2ccc(NC(=O)/C=C/c3cccs3)cc2)n1,-2,5.9*,-7,-6,-17,4
CCOC(=O)c1cc2c(ccn2C)n1Cc1ccc(Cl)cc1,-2,1,8,13,-5,nt
COc1cc2c(cc1[N+](=O)[O-])n(C(C)C)c(=O)n2C(C)C,6,8.7*,6,-8,-4,6.3*
COc1ccc([N+](=O)[O-])cc1NC(=O)COC(C)=O,-10,2,-9,6,-4,nt
COc1ccc(S(=O)(=O)N2CCN(c3ccccc3)CC2)cc1OC,nt,2,nt,nt,-11,nt
N/C(=N\N=C\c1ccco1)SC1CC(=O)N(c2ccccc2)C1=O (stereo not given),4,6.8*,-10,-8,-4,4
CN(C)c1nc2c(c(=O)[nH]c(=O)n2C)n1CCOc1ccccc1,-11,0,-8,-4,-4,nt
COc1ccc(/C=N/NC(=O)c2cccnc2)cc1COc1ccc([N+](=O)[O-])c(C)c1,nt,4.7*,-2,nt,-4,1
CCCCCc1c(-c2cccc(OC)c2)ncn1CCc1ccccc1OC,nt,21*,nt,nt,-2,18*
Cc1nc2ccccn2c(=O)c1NC(=O)c1ccco1,8,4.8*,nt,-4,-1,2
Nc1[nH]c(C(=O)c2ccc(Br)cc2)c(-c2ccncc2)c1C(=O)NCCc1c[nH]c2ccccc12,nt,0,nt,nt,nt,nt
CSc1ccc(/C=C(\C(=O)O)c2ccc(S(=O)(=O)N3CCCCC3)s2)cc1,-4,5.9*,-4,2,-16,2
Cc1cc(=O)oc(C)c1C(=O)NCCC(C)C,-9,5.5*,2,-1,-6,5.0*
CCc1cc(C(=O)Cc2nc3ccccc3[nH]2)c(O)cc1O,-7,5.0*,2,-5,-2,4
C#Cc1cccc(Nc2nc(NCCOC)nc3ccsc23)c1,nt,12*,nt,nt,-4,11*
COC(=O)C1Cc2ccccc2CN1S(=O)(=O)c1ccc(F)cc1 (stereo not given),-1,-1,2,-2,-1,nt
Oc1ccc(C=NN=Cc2ccco2)c(O)c1,3,4.9*,nt,-2,-6,5.4*
CC(C)(C)C(=O)c1c(N)[nH]c(C(=O)c2ccccc2)c1-c1ccccc1,nt,0,nt,nt,nt,nt
CCN(CCC#N)c1ccc(/C=N/Nc2nc(C)cc(=O)[nH]2)c(C)c1,-2,6.0*,12,-8,-7,4.7*
COc1ccc(CN2CCC[C@]3(N[C@H](c4ccc(C(F)(F)F)cc4)[C@@H]4C(=O)N(Cc5ccccc5)C(=O)[C@@H]43)C2=O)cc1,-15,0,nt,-3,-1,nt
O=C(N/N=C/c1ccc2ncccc2c1)c1ccco1,-4,5.2*,19,8,-10,3
NC(=S)N=Nc1c(O)n(CC(=O)Nc2ccccc2)c2ccccc12,3,1,-3,-1,-2,nt
Cc1ccc(C2C(C(=O)c3cccs3)=C(O)C(=O)N2c2cccc(C)n2)cc1 (stereo not given),-5,1,19,-7,-4,nt
SMILES,PKA-R1A act,MsrA inh,Mot1-301 SUMO,PKA-R2B act,bovine MsrA act,MsrA conf
Cc1ccc(C)c(NC(=O)/C(C#N)=C/c2ccc[nH]2)c1,-8,9.3*,-8,9,-6,11*
COc1ccc(/C=C(/NC(=O)c2ccco2)C(=O)Nc2ccc(C(=O)O)cc2)cc1,-8,6.2*,9,-1,-1,2
C[C@H](CO)N1C[C@H](C)[C@@H](CN(C)C(=O)Nc2ccccc2)OCc2cn(nn2)CCCC1=O,nt,-1,nt,nt,nt,nt
COc1ccc(-n2sc3c(c2=S)-c2cc(OC)ccc2NC3(C)C)cc1,-5,-1,6,4,-5,nt
C=CCc1c(C)nc(C)nc1N/N=C/c1ccc([N+](=O)[O-])cc1,1,7.0*,196,-1,-4,5
NC(=N\N=Cc1ccco1)/C(N)=N/N=Cc1ccco1,6,4.8*,nt,-8,0,6.4*
O=Cc1c(-c2ccc(F)cc2)nc2ccccn12,6,9.1*,249,-4,-1,3
COC(=O)[C@]12C[C@H](CC(=O)N3CCOCC3)C(=O)N(CCC3=CCCCC3)C1=C[C@H](COCc1ccccc1)O[C@@H]2C,nt,0,nt,nt,nt,nt
COc1cccc(/C=C2/NC(=O)N(CC(=O)Nc3ccc(C)cc3)C2=O)c1OCc1cccc(C(=O)O)c1,-2,1,2,-11,-4,nt
Cc1cccc(C(=O)Nc2ccc(C(=O)N/N=C/c3ccc(C)o3)cc2)c1,2,6.4*,-6,-4,-12,4
O=S1(=O)CC(N2CC=CC2)CN1C1CCCCC1 (stereo not given),nt,0,nt,nt,-5,nt
Cc1nc(N)sc1C(=O)N/N=C/c1ccccc1[N+](=O)[O-],nt,3,-4,nt,-18,nt
CCCCC[C@@H](C)N1C[C@H](COCc2ccccc2)Oc2cc(N3CC[C@H](N(C)C)C3)ccc2S1(=O)=O,nt,-3,nt,nt,-1,nt
NC(CSS(=O)(=O)O)=NCCC12CC3CC(CC(O)(C3)C1)C2,0,7.5*,-24,1,-7,4
COc1ccc(Nc2cc3n(c(=O)n2)CCc2cc(OC)c(OC)cc2-3)cc1,-12,5.5*,572,-8,1,4
Cc1ccc2cccc(OCC(=O)N3CCc4ccccc43)c2n1,9,0,-3,1,-5,nt
COc1ccc2cc3cc(C(=O)NCc4cccnc4)oc3nc2c1,2,5.6*,6,-4,-6,4
CSc1nn(CCC#N)c(=O)[nH]c1=O,nt,0,nt,nt,nt,nt
O=C(O)CCNC(=O)/C(=C\C=C\c1ccccc1)NC(=O)c1ccccc1,6,6.8*,nt,2,-6,4
CCS(=O)(=O)c1c([N+](=O)[O-])ncn1C,-8,0,-8,4,-4,nt
CCOc1cc(/C=C\c2nc(O)c([N+](=O)[O-])c(=O)[nH]2)ccc1OC(C)C,-10,1,227,11,-4,nt
Cc1cc(N/N=C/c2ccc(O)cc2)nc(NS(=O)(=O)c2ccccc2)n1,-10,4.9*,-8,8,-5,5.3*
C=CCn1c(-c2ccccc2)nc(=S)c2c1CC(C)(C)OC2,7,5.1*,13,3,-4,4
CC(C)C[C@H]1COc2cc(Br)ccc2S(=O)(=O)N1Cc1cccc(Cl)c1,nt,0,nt,nt,nt,nt
O=c1[nH]c(/C=C\c2cccs2)nc(O)c1[N+](=O)[O-],6,5.3*,5,0,-5,3
Cc1ccc2nc(C3CCCCC3)c(Cc3ccsc3)n2c1,nt,2,nt,nt,-13,nt

# Screens as filed in PubChem.
